{
  "source": "PubChem BioAssay (NCATS)",
  "note": "Records with an inconclusive call do not appear. The source made the active and inactive calls. Calls come from the whole dose curve; as a rule, active = well fitted inhibition curve with a large enough effect; inconclusive = small, poorly fitted or top-dose-only effect; inactive = flat fitted curve, though single readings scatter. % is set by controls: 0 for no effect and ±100 for the full control effect; potency is the fitted concentration of half-maximal effect.",
  "data": [
    {"assay": "Primary qHTS for inhibitors of nuclear receptor binding SET domain protein 2 (NSD2) in an isogenic RCH-ACV NSD2 p.E1099K mutant (9B) (AID 1645876); note: nearly all actives have a fitted effect of over 70% in size", "conditions": "RCH-ACV NSD2 E1099K (9B) viability, CellTiter-Glo, 72 h; series mostly up to 44.9 µM; activity change, negative = viability loss: at the top concentration", "values": [
      {"smiles": "COc1ccc(OC2OC(CO[C@@H]3O[C@@H](C)[C@H](O)[C@@H](O)[C@H]3O)C(O)C(O)C2O)cc1OC", "note": "(some centres undefined)", "outcome": "inactive [at 17.3 µM]"},
      {"smiles": "O=C(/C=C/c1ccc(O)c(O)c1)O[C@H]1[C@H](OC2CCCCC2O)O[C@H](CO)[C@@H](O)[C@@H]1O", "note": "(some centres undefined)", "activity change, negative = viability loss": "-5.19% [at 17.3 µM] (inactive)"},
      {"smiles": "CC(O)C1NC(=O)C2CCCN2C1=O", "note": "(centres undefined)", "activity change, negative = viability loss": "0.361% [at 91.9 µM] (inactive)"},
      {"smiles": "C[C@@H]1O[C@@H](O[C@H]2[C@@H]3C=CO[C@@H](O[C@@H]4O[C@H](CO)[C@@H](O)[C@H](O)[C@H]4O)[C@@H]3[C@@]3(CO)O[C@@H]23)[C@H](O)[C@H](OC(=O)/C=C/c2ccc(O)c(O)c2)[C@H]1O", "activity change, negative = viability loss": "-9.08% [at 17.3 µM] (inactive)"},
      {"smiles": "CC(=O)OC[C@]12[C@@H](OC(=O)c3ccoc3)C[C@@H]3[C@@H](OC(C)=O)[C@]1(OC3(C)C)[C@@](C)(O)C[C@H](OC(=O)c1ccoc1)[C@@H]2OC(=O)c1ccoc1", "activity change, negative = viability loss": "-13.3% [at 17.3 µM] (inactive)"},
      {"smiles": "CC(=O)OCC1OC(OC2COC(OC3COC(OC4C(OC5C(CO)OC(OC6CCC7(C)C(CCC8(C)C7CC=C7C9CC(C)(C)CCC9(C(=O)OC9OC(CO)C(O)C(O)C9OC9OCC(OC%10OCC(O)(CO)C%10O)C(O)C9O)C(O)CC78C)C6(C)C)C(O)C5O)OCC(O)C4O)C(O)C3O)C(O)C2O)C(OC(=O)/C=C/c2ccccc2)C(O)C1OC(C)=O", "note": "(centres undefined)", "Potency": "1250 nM (active)"},
      {"smiles": "CC(=O)OC12CC(C)C(O)C1/C=C(/COC1OC(CO)C(O)C(O)C1O)CCC1C(/C=C(\\C)C2=O)C1(C)C", "note": "(centres undefined)", "outcome": "inactive [at 17.3 µM]"},
      {"smiles": "O=C(/C=C/c1ccc(O)cc1)OC[C@H]1O[C@@H](O/C(=C\\c2ccccc2)C(=O)O)[C@H](O)[C@@H](O)[C@@H]1O", "outcome": "inactive [at 17.3 µM]"},
      {"smiles": "O=C(C1OC1/C=C/c1ccc2c(c1)OCO2)N1CCCCC1", "note": "(centres undefined)", "activity change, negative = viability loss": "-6.05% (inactive)"},
      {"smiles": "CC1=C2CC(O)(C(C)(C)O)C(O[C@@H]3O[C@H](CO)[C@@H](O)[C@H](O)[C@H]3O)CC(C)C2CC1=O", "note": "(some centres undefined)", "activity change, negative = viability loss": "-15.6% [at 17.3 µM] (inactive)"},
      {"smiles": "C#CCCCn1cc(-c2cccc3c2N[C@@H](C)CC(=O)N3)cn1", "activity change, negative = viability loss": "-25.1% (inactive)"},
      {"smiles": "CC1=C2C(=O)C=C(CO)C2[C@H]2OC(=O)[C@H](C)[C@@H]2[C@@H](OC(=O)Cc2ccc(O)cc2)C1", "note": "(some centres undefined)", "activity change, negative = viability loss": "3.78% [at 17.3 µM] (inactive)"},
      {"smiles": "COc1cc(/C=C/C(=O)O)ccc1O[C@@H]1O[C@H](CO)[C@@H](O)[C@H](O)[C@H]1O[C@@H]1OC[C@](O)(CO)[C@H]1O", "outcome": "inactive [at 17.3 µM]"},
      {"smiles": "CC(=O)O[C@@H]1[C@H](O[C@@H]2OC[C@](O)(CO)[C@H]2O)[C@@H](O[C@@H]2O[C@@H](C)[C@H](O)[C@@H](O[C@@H]3O[C@H](CO)[C@@H](O)[C@H](O)[C@H]3O)[C@H]2O)[C@H](OC(=O)[C@]23CCC(C)(C)C[C@H]2C2=CCC4[C@@]5(C)C[C@H](O)[C@H](O[C@@H]6O[C@H](C(=O)O)[C@@H](O)[C@H](O)[C@H]6O)[C@@](C)(C(=O)O)C5CC[C@@]4(C)[C@]2(C)CC3)O[C@@H]1C", "note": "(some centres undefined)", "activity change, negative = viability loss": "4.2% [at 9.23 µM] (inactive)"},
      {"smiles": "COc1c(-c2ccc(O)cc2)cc(OC)c2c1oc1cc(O)c(OC3OC(CO)C(O)C3O)cc12", "note": "(centres undefined)", "activity change, negative = viability loss": "-11.9% [at 17.3 µM] (inactive)"},
      {"smiles": "CC(C)=CCC[C@](C)(O[C@@H]1O[C@H](CO)[C@@H](O)[C@H](O)[C@H]1O)[C@H]1CC[C@]2(C)[C@@H]1[C@H](O)CC1[C@@]3(C)CC[C@H](O)C(C)(C)C3[C@@H](O[C@@H]3O[C@H](CO)[C@@H](O)[C@H](O)[C@H]3O[C@@H]3O[C@@H](C)[C@H](O)[C@@H](O)[C@H]3O)C[C@]12C", "note": "(some centres undefined)", "activity change, negative = viability loss": "-2.5% [at 9.23 µM] (inactive)"},
      {"smiles": "CC(C)C(NC(=O)c1ccc(O)cc1)C(=O)N1CCCC1C(=O)Nc1c(O)cccc1C(=O)O", "note": "(centres undefined)", "activity change, negative = viability loss": "-0.881% [at 17.3 µM] (inactive)"},
      {"smiles": "C=C1[C@H](OC(C)=O)[C@H]2[C@@H](OC(=O)c3ccccc3)[C@@H](C)C[C@]2(O)[C@@H](OC(C)=O)[C@H](C)/C=C/C(C)(C)C(=O)[C@H](OC(C)=O)[C@H]1OC(C)=O", "activity change, negative = viability loss": "-7.57% [at 17.3 µM] (inactive)"},
      {"smiles": "COc1cc(CO)cc(OC)c1O[C@@H]1O[C@H](CO)[C@@H](O)[C@H](O)[C@H]1O", "activity change, negative = viability loss": "3.36% (inactive)"},
      {"smiles": "C=CC(C)(CCC=C(C)C)O[C@@H]1O[C@H](CO)[C@@H](O)[C@H](O)[C@H]1O", "note": "(some centres undefined)", "activity change, negative = viability loss": "-2.8% (inactive)"},
      {"smiles": "CC1(C)CC[C@]2(C(=O)O)CC[C@]3(C)C(=CCC4[C@@]5(C)C[C@@H](O)[C@H](O)[C@](C)(CO)C5CC[C@]43C)[C@@H]2[C@@H]1O", "note": "(some centres undefined)", "activity change, negative = viability loss": "-4.22% [at 17.3 µM] (inactive)"},
      {"smiles": "CC(=O)c1[nH]cc(CCC(=O)O)c1CC(=O)O", "activity change, negative = viability loss": "-0.843% (inactive)"},
      {"smiles": "COC(=O)C1=COC(OC2OC(CO)C(O)C(O)C2O)C2C(C)C(OC(C)=O)C(OC(=O)c3ccccc3)C12", "note": "(centres undefined)", "activity change, negative = viability loss": "-2.89% [at 17.3 µM] (inactive)"},
      {"smiles": "CC1=C(CCC(C)O[C@@H]2O[C@H](CO)[C@@H](O)[C@H](O)[C@H]2O)C(C)(C)CC(O)C1", "note": "(some centres undefined)", "activity change, negative = viability loss": "3.94% (inactive)"},
      {"smiles": "COC(=O)C1=COC(O[C@@H]2O[C@H](COC(=O)/C=C/c3ccc(O)cc3)[C@@H](O)[C@H](O)[C@H]2O)C2C(CO)=CCC12", "note": "(some centres undefined)", "activity change, negative = viability loss": "1.37% [at 17.3 µM] (inactive)"},
      {"smiles": "CC(C)(CC(=O)N1CCCC1)NCC(=O)N1C[C@@H](F)C[C@H]1C#N", "activity change, negative = viability loss": "-0.437% (inactive)"},
      {"smiles": "C/C(=C\\C(=O)C[C@@]12C(=O)O[C@]3(C)CC[C@H]1C[C@H]23)C(N)=O", "activity change, negative = viability loss": "3.01% (inactive)"},
      {"smiles": "C[C@H]1/C=C/C=C/C=C/C=C/C=C/[C@@H](O)[C@H](C(=O)O)[C@H](O)C[C@H](O)CCC[C@H](O)C[C@H](O)C[C@H](O)[C@@H](C)C(=O)O[C@@H]1C", "activity change, negative = viability loss": "-3.61% [at 17.3 µM] (inactive)"},
      {"smiles": "C[C@@H]1CCC2C(C)(C)[C@H](O)[C@H](O)C[C@]2(C)[C@@]12Cc1c(O)cc3c(c1O2)CN(CCCC(=O)O)C3=O", "note": "(some centres undefined)", "activity change, negative = viability loss": "-4.87% [at 17.3 µM] (inactive)"},
      {"smiles": "C=C1CCC2(C(=O)OC3OC(CO)C(O)C(O)C3O)CCC3(C)C(=CCC4C5(C)CCC(OC6OC(CO)C(OC7OC(C)C(O)C(O)C7O)C(OC7OCC(O)C(O)C7O)C6O)C(C)(C)C5CCC43C)C2C1", "note": "(centres undefined)", "outcome": "inactive [at 9.23 µM]"},
      {"smiles": "C[C@H]1CC[C@@]2(OC1)O[C@H]1CC3C4CC[C@H]5C[C@@H](O)CC[C@]5(C)C4CC(=O)[C@]3(C)[C@H]1[C@@H]2C", "note": "(some centres undefined)", "activity change, negative = viability loss": "-4.4% [at 17.3 µM] (inactive)"},
      {"smiles": "COC(=O)CCC1(C)C(C(C)(C)O)C(O)CC2(C)Oc3c(C)c4c(c(OC)c3CC21)C(=O)OC4", "note": "(centres undefined)", "activity change, negative = viability loss": "-4.3% [at 17.3 µM] (inactive)"},
      {"smiles": "CC1=C(C(=O)OC2OC(COC3OC(CO)C(O)C(O)C3O)C(O)C(O)C2O)C(C)(C)CCC1", "note": "(centres undefined)", "outcome": "inactive [at 17.3 µM]"},
      {"smiles": "CC(=O)[C@@H]1C[C@H](C(C)(C)O[C@@H]2O[C@H](CO)[C@@H](O)[C@H](O)[C@H]2O)CC[C@@]2(CO)OC(=O)C[C@@H]12", "activity change, negative = viability loss": "0.681% [at 17.3 µM] (inactive)"},
      {"smiles": "CC(C)C[C@H](NC(=O)[C@@H]1O[C@H]1C(=O)O)C(=O)NCCCCN=C(N)N", "activity change, negative = viability loss": "-29.6% (inactive)"},
      {"smiles": "C[C@H]1CC(=O)C2=C(C1)C(O)C(O)[C@@]1(O)[C@H]2C(=O)c2cccc(O)c2[C@@H]1O", "note": "(some centres undefined)", "activity change, negative = viability loss": "-14.5% (inactive)"},
      {"smiles": "C=C(C(=O)O)[C@@H]1CC[C@@]2(C)CC[C@@H](O)C(=C)C2C1", "note": "(some centres undefined)", "activity change, negative = viability loss": "-15.6% (inactive)"},
      {"smiles": "CC1CCC2(C(=O)O)CCC3(C)C(=CCC4C5(C)CCC(O)C(C)(C(=O)O)C5CCC43C)C2C1(C)O", "note": "(centres undefined)", "outcome": "inactive [at 17.3 µM]"},
      {"smiles": "C[C@@H]1O[C@@H](OC2C(O[C@H]3[C@H](O[C@H]4CC[C@@]5(C)C(CC[C@]6(C)C5CC=C5C7CC(C)(C)CC(O)[C@]7(C)CC[C@]56C)C4(C)C)O[C@H](C(=O)O)[C@@H](O)[C@@H]3O)OC(CO)C(O)C2O)[C@H](O)[C@H](O)[C@H]1O", "note": "(some centres undefined)", "activity change, negative = viability loss": "3.07% [at 9.23 µM] (inactive)"}
    ]}
  ]
}
